A selection: hits, their analogues and other compounds. The true share with any hit is near 11%.
Sm TGR inh: inhibitors of Schistosoma mansoni thioredoxin glutathione reductase; purified TGR, DTNB reduction, TNB absorbance 405 nm; Potency, µM (series often up to 114 µM), inactives show top-dose activity change, negative = inhibition, usual class: inhibitors; actives 3% (n = 360,000); AID 485364; Q962Y6; note: % is set by controls: 0 for no effect and ±100 for the full control effect; nearly all actives have a fitted effect of over 60% in size
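First, TGR (20 nM dispensed) and NADPH were mixed with compound. Second, a 15 min room-temperature incubation followed. Third, further NADPH and then DTNB were added to start the reaction. Finally, TNB absorbance was monitored kinetically.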
AMA1-RON2 inh: disrupts binding of P. falciparum AMA1 to RON2; AlphaScreen AMA1-biotinylated RON2 peptide binding; Potency, µM (titrated, usually from 58.2 µM), without a hit: top-dose activity change, negative = inhibition, usual class: inhibitors; actives 0.2% (n = 360,000);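 note: 0% = vehicle wells and -100% = peptide control; nearly all actives have a fitted effect of over 45% in size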
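AMA1 (3D7) with his tag at 25 nM final met compounds first, then biotinylated RON2 peptide at 25 nM; detection used donor plus acceptor beads, 10 µg/mL apiece, read by AlphaScreen after 30 min at room temperature.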
NS1 function inh: influenza NS1 inhibition; Potency, µM (highest dose often 46.1 µM), for the others: at the highest dose activity, positive = more growth; actives 0.4% (n = 270,000); calls by dose curve; note: actives are rising curves; nearly all actives have a fitted effect of over 50% in size
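A cell-based growth assay was used: compounds that relieve NS1-induced slow growth of budding yeast raise OD600. Assay medium was yeast nitrogen base with ammonium sulphate and -URA supplement, pH 6.0, with 2% galactose.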
Pf growth 48h: inhibits P. falciparum growth in the first generation, 48 h; actives 5.9% (n = 310,000); Potency, µM (doses to about 28.7 µM), inactives show at the highest dose activity change, negative = inhibition, hits mostly inhibitors; P. falciparum luciferase growth in erythrocytes, 48 h; note: % is set by controls: 0 for no effect and ±100 for the full control effect
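Luciferase-expressing parasites in RBCs, 2% Hct / 0.1% parasitemia final; RPMI 1640 + 0.5% Albumax; 37 C, 5% CO2, one generation; luminescence read-out, lower signal = inhibition.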
Pf growth 96h: P. falciparum growth inhibition at 96 hour, primary screen for plastid delayed-death inhibitors; P. falciparum luciferase reporter growth, 96 h; Potency, µM (highest dose often 28.7 µM), for inactives: at the highest dose activity change, negative = inhibition, actives largely listed as inhibitors; actives 6.9% (n = 320,000); AID 504834; note: % is set by controls: 0 for no effect and ±100 for the full control effect
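Infected RBCs, 2% Hct / 0.05% parasitemia final; luciferase-reporter P. falciparum; cpd 96 h, 37 C, 5% CO2; luciferase detection reagent; luminescence.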
Numbers without * were called inactive; [ ] = remark or other dose. Unless noted, calls come from the whole dose curve; as a rule, active = well fitted curve in the direction sought with a large enough effect; inconclusive = small, poorly fitted or top-dose-only effect, or another doubt; inactive = no such curve, though single readings can be large; an effect the other way counts as inactive or inconclusive. Potency is the fitted concentration of half-maximal effect.

COCCC1CCCCN1C(=O)c1ccc(OC2CCN(C(C)=O)CC2)c(OC)c1 (centres undefined) was read as Sm TGR inh -3%, AMA1-RON2 inh 16%, NS1 function inh 1%, Pf growth 48h 10% and Pf growth 96h inconclusive.
For COCCNC(=O)C1CCCN(C(=O)c2cncc(Br)c2)CC1 (centres undefined) the results were AMA1-RON2 inh 17%.
Cc1ccc2scc(N3CCN(c4ccc(F)cc4)CC3)c(=O)c2c1 was read as Sm TGR inh -1%.
O=C(CSc1oc(-c2ccco2)nc1S(=O)(=O)c1ccc(F)cc1)NCC1CCCO1 (centres undefined) was read as Sm TGR inh 0%, AMA1-RON2 inh -2%, NS1 function inh -2%, Pf growth 48h 8% and Pf growth 96h inconclusive.
`COC(=O)[C@]1(Cc2ccccc2)N[C@H](CN(C)S(=O)(=O)c2ccc(C(C)(C)C)cc2)[C@@H]2C(=O)N(C)C(=O)[C@@H]21` gave AMA1-RON2 inh -8%.
For C=C(C)Cc1c(C)c(C#N)c2nc3ccccc3n2c1NCCCN(C)C the results were Sm TGR inh 2%, AMA1-RON2 inh 12%, NS1 function inh -4%, Pf growth 48h inconclusive and Pf growth 96h 9.3µM*.
For Cc1ccccc1S(=O)(=O)Cc1ccc(C(=O)NCCN(C)Cc2ccccc2)o1 the results were Sm TGR inh inconclusive, AMA1-RON2 inh 6%, NS1 function inh 20%, Pf growth 48h -10% and Pf growth 96h 66%.
For COc1cc(/C=C/c2ccc3c(Br)cc(Br)c(O)c3n2)ccc1O the results were Sm TGR inh -30%, AMA1-RON2 inh 99%, NS1 function inh -64%, Pf growth 48h 9.3µM* and Pf growth 96h 3.7µM*.
COc1ccc(NC(=O)C2CCCCN2S(=O)(=O)c2ccc(F)cc2)cc1 (centres undefined) was read as Sm TGR inh 6%, AMA1-RON2 inh 0%, NS1 function inh -11%, Pf growth 48h -12% and Pf growth 96h 0.59µM*.
CCCCN1C(Nc2ccccc2)=NC[C@@H]1Cc1ccccc1 was read as Sm TGR inh -4%, AMA1-RON2 inh 13%, Pf growth 48h inconclusive and Pf growth 96h 36%.
Screening COc1ccc(NC(=O)Nc2ccc(F)cc2)cn1 returned Sm TGR inh 19%, AMA1-RON2 inh 27%, NS1 function inh -3%, Pf growth 48h 30% and Pf growth 96h 0%.
Screening O=C1CCC/C1=C\c1ccccc1 returned Sm TGR inh 45µM*, AMA1-RON2 inh -6%, Pf growth 48h 0% and Pf growth 96h 18%.
For O=C(CSCc1ccccc1Cl)NCc1ccc(Cl)c(Cl)c1 the results were Sm TGR inh -7%.
`COC(=O)C1=C(O)/C(=C\c2ccc(OCC(=O)Nc3ccc(OC)cc3)cc2)N=C1C` gave Sm TGR inh -11%, AMA1-RON2 inh -4%, NS1 function inh 8%, Pf growth 48h inconclusive and Pf growth 96h inconclusive.
For Cc1ccc(CNC(=O)/C=C/c2ccc(Br)o2)cc1 the results were Sm TGR inh 8.9µM*, AMA1-RON2 inh -4%, NS1 function inh -14%, Pf growth 48h 5% and Pf growth 96h 0%.
`CCC(=O)NC(Nc1sc2c(c1C(=O)OC)CCC2)C(Cl)(Cl)Cl` (centres undefined) gave Sm TGR inh -22%, AMA1-RON2 inh 5%, NS1 function inh 0%, Pf growth 48h inconclusive and Pf growth 96h inconclusive.
For O=C(CCC1COc2ccccc2O1)NCC1COc2ccccc2O1 (centres undefined) the results were Sm TGR inh -4%, AMA1-RON2 inh -4%, NS1 function inh -45% and Pf growth 48h 1%.
`N#C/C(=C\c1ccc(Cl)cc1)C(=O)NCC1CCCO1` (centres undefined) gave Sm TGR inh -7%.
CCOc1ccc(NC(=O)c2c(NCc3cc(OC)c(OC)cc3OC)sc3c2CCCC3)cc1 was read as Sm TGR inh -27%.
Screening O=C(NCC1CCCO1)c1nn2c(C(F)(F)F)cc(-c3ccco3)nc2c1Cl (centres undefined) returned AMA1-RON2 inh 9%.
For Cc1cccc(C(=O)O/N=C(\N)Cc2cccc3ccccc23)c1 the results were Sm TGR inh -23%, AMA1-RON2 inh 2%, NS1 function inh -137%, Pf growth 48h 3.3µM* and Pf growth 96h inconclusive.
`Cc1nc([N+](=O)[O-])c(Br)n1CC(=O)c1ccccc1` gave Sm TGR inh 4µM*, AMA1-RON2 inh -6%, NS1 function inh -49% and Pf growth 48h inconclusive.
For Cc1cc(C(C)(C)CC(C)(C)C)ccc1OCCOCC[N+](C)(C)Cc1ccccc1 the results were Sm TGR inh -8%, AMA1-RON2 inh -16%, Pf growth 48h 1.7µM* and Pf growth 96h 0.47µM*.
CCN(c1ccc(C)cc1C)S(=O)(=O)c1nnc(NC(=O)CC(C)C)s1 was read as Sm TGR inh 1%.
`O=C1C(O)=C(O)C(=O)c2ccccc21` gave AMA1-RON2 inh -29%.
`COc1cc2c(cc1OC)N1C(=O)CC(OCC(=O)O)C3C4CC5(CCN5C(=O)C4=O)C2C31` (centres undefined) gave Sm TGR inh -19%, AMA1-RON2 inh -8%, NS1 function inh -6%, Pf growth 48h 12µM* and Pf growth 96h 17%.
Cc1oc2ncn(CC(C)C)c(=O)c2c1C(=O)NCCCN1CCCCC1C (centres undefined) was read as Sm TGR inh 8%.
`Nc1ccc(-c2nc3nc(N)nc(N)c3nc2-c2ccc(N)cc2)cc1` gave Sm TGR inh 6%, AMA1-RON2 inh -13%, NS1 function inh 2%, Pf growth 48h 10µM* and Pf growth 96h inconclusive.
CCOC(=O)C1=NN(C(=O)COc2ccccc2)C(O)(c2ccc(Br)cc2)C1 (centres undefined) was read as AMA1-RON2 inh 77%, NS1 function inh -1%, Pf growth 48h 20% and Pf growth 96h 2.9µM*.
Screening O=C(CSc1nc2ccccc2nc1N1CCCCC1)N1CCN(c2ccccc2)CC1 returned Sm TGR inh 5%, AMA1-RON2 inh -22%, NS1 function inh 30%, Pf growth 48h inconclusive and Pf growth 96h 44%.
CN(CCC1CCOCC1)C(=O)C1CCC(=O)N(CCc2cccc(F)c2)C1 (centres undefined) was read as Sm TGR inh 0%, AMA1-RON2 inh -2%, NS1 function inh -1%, Pf growth 48h -6% and Pf growth 96h 15µM*.
